# The full list was thinned out, with the strongest signals kept by preference.
# Key:
# Assay in all cases: glycan array binding signal (z-score within array); higher = stronger binding
# Conditions in all cases: glycan notation: IUPAC condensed, linker removed
# [1] = biological target: Fuc(a1-2)Gal(b1-4)GlcNAc(b1-2)Man
# Procedure, shortened: (§1)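 Negative Z-scores can be read as non-binding. The Z-score is calculated within each array and then averaged across arrays of one protein sequence at different concentrations or buffers and across linkers. Arrays, 3228 in all, were curated from the Consortium for Functional Glycomics database and kept only where the protein sequence was available.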
# [2] = biological target: Fuc(a1-2)Gal(b1-4)GlcNAc(b1-2)Man(a1-3)[Fuc(a1-2)Gal(b1-4)GlcNAc(b1-2)Man(a1-6)]Man(b1-4)GlcNAc(b1-4)GlcNAc
# Procedure, shortened: as §1
# [3] = biological target: Fuc(a1-2)Gal(b1-4)[Fuc(a1-3)]GlcNAc(b1-2)Man(a1-3)[Fuc(a1-2)Gal(b1-4)[Fuc(a1-3)]GlcNAc(b1-2)Man(a1-6)]Man(b1-4)GlcNAc(b1-4)[Fuc(a1-6)]GlcNAc
# Procedure, shortened: as §1
# Fuc(a1-2)Gal6S(b1-4)Glc = biological target: Fuc(a1-2)Gal6S(b1-4)Glc
# Procedure, shortened: as §1
# [4] = biological target: Fuc(a1-2)[Gal(a1-3)]Gal(b1-3)GlcNAc(b1-2)Man(a1-3)[Fuc(a1-2)[Gal(a1-3)]Gal(b1-3)GlcNAc(b1-2)Man(a1-6)]Man(b1-4)GlcNAc(b1-4)GlcNAc
# Procedure, shortened: as §1
# [5] = biological target: Fuc(a1-2)[GalNAc(a1-3)]Gal(b1-3)GlcNAc
# Procedure, shortened: as §1
# [6] = biological target: Fuc(a1-2)[GalNAc(a1-3)]Gal(b1-4)Glc
# Procedure, shortened: as §1
# [7] = biological target: Fuc(a1-3)[Gal(b1-4)]GlcNAc(b1-2)Man(a1-3)[Fuc(a1-3)[Gal(b1-4)]GlcNAc(b1-2)Man(a1-6)]Man(b1-4)GlcNAc(b1-4)GlcNAc
# Procedure, shortened: as §1
# [8] = biological target: Gal(a1-3)Gal(b1-3)[Fuc(a1-4)]GlcNAc(b1-2)Man(a1-3)[Gal(a1-3)Gal(b1-3)[Fuc(a1-4)]GlcNAc(b1-2)Man(a1-6)]Man(b1-4)GlcNAc(b1-4)GlcNAc
# Procedure, shortened: as §1
# [9] = biological target: Gal(a1-3)[Gal(a1-4)]Gal(b1-4)GlcNAc
# Procedure, shortened: as §1
# [10] = biological target: Gal(b1-3)GlcNAc(b1-2)[Gal(b1-3)GlcNAc(b1-6)]Man(a1-6)[Gal(b1-3)GlcNAc(b1-2)Man(a1-3)]Man(b1-4)GlcNAc(b1-4)GlcNAc
# Procedure, shortened: as §1
# [11] = biological target: Gal(b1-3)GlcNAc(b1-6)GalNAc
# Procedure, shortened: as §1
# [12] = biological target: Gal(b1-3)[Fuc(a1-4)]GlcNAc
# Procedure, shortened: as §1
# Gal(b1-4)GlcNAc(b1-2)Man = biological target: Gal(b1-4)GlcNAc(b1-2)Man
# Procedure, shortened: as §1
# [13] = biological target: Gal(b1-4)GlcNAc(b1-2)Man(a1-3)[Gal(b1-4)GlcNAc(b1-2)Man(a1-6)]Man(b1-4)GlcNAc(b1-4)[Fuc(a1-6)]GlcNAc
# Procedure, shortened: as §1
# [14] = biological target: Gal(b1-4)GlcNAc(b1-2)Man(a1-6)[Man(a1-3)]Man(b1-4)GlcNAc(b1-4)GlcNAc
# Procedure, shortened: as §1
# [15] = biological target: Gal(b1-4)GlcNAc(b1-3)Gal(b1-4)GlcNAc(b1-3)Gal(b1-4)GlcNAc(b1-3)Gal(b1-4)GlcNAc(b1-3)Gal(b1-4)GlcNAc(b1-2)Man(a1-3)[Gal(b1-4)GlcNAc(b1-3)Gal(b1-4)GlcNAc(b1-3)Gal(b1-4)GlcNAc(b1-3)Gal(b1-4)GlcNAc(b1-3)Gal(b1-4)GlcNAc(b1-2)Man(a1-6)]Man(b1-4)GlcNAc(b1-4)GlcNAc
# Procedure, shortened: as §1
# [16] = biological target: Gal(b1-4)GlcNAc(b1-3)Gal(b1-4)GlcNAc(b1-3)Gal(b1-4)GlcNAc(b1-3)Gal(b1-4)GlcNAc(b1-3)Gal(b1-4)GlcNAc(b1-3)Gal(b1-4)GlcNAc(b1-2)Man(a1-3)[Gal(b1-4)GlcNAc(b1-3)Gal(b1-4)GlcNAc(b1-3)Gal(b1-4)GlcNAc(b1-3)Gal(b1-4)GlcNAc(b1-3)Gal(b1-4)GlcNAc(b1-3)Gal(b1-4)GlcNAc(b1-2)Man(a1-6)]Man(b1-4)GlcNAc(b1-4)GlcNAc
# Procedure, shortened: as §1
# [17] = biological target: Gal(b1-4)GlcNAc(b1-3)Gal(b1-4)GlcNAc(b1-3)GalNAc
# Procedure, shortened: as §1
# Gal3S6S(b1-4)GlcNAc = biological target: Gal3S6S(b1-4)GlcNAc
# Procedure, shortened: as §1
# [18] = biological target: GalNAc3S(b1-4)[Fuc(a1-3)]GlcNAc
# Procedure, shortened: as §1
# [19] = biological target: GlcA3S(b1-3)Gal(b1-4)GlcNAc(b1-2)Man
# Procedure, shortened: as §1
# [20] = biological target: GlcNAc(a1-4)Gal(b1-4)GlcNAc(b1-3)Gal(b1-4)GlcNAc(b1-3)Gal(b1-4)GlcNAc
# Procedure, shortened: as §1
# [21] = biological target: GlcNAc(b1-2)Man(a1-3)[GlcNAc(b1-4)][GlcNAc(b1-2)Man(a1-6)]Man(b1-4)GlcNAc(b1-4)GlcNAc
# Procedure, shortened: as §1
# [22] = biological target: GlcNAc(b1-2)[GlcNAc(b1-4)]Man(a1-3)[GlcNAc(b1-2)Man(a1-6)]Man(b1-4)GlcNAc(b1-4)GlcNAc
# Procedure, shortened: as §1
# GlcNAc(b1-3)Gal(b1-4)Glc = biological target: GlcNAc(b1-3)Gal(b1-4)Glc
# Procedure, shortened: as §1
# [23] = biological target: GlcNAc(b1-3)Gal(b1-4)GlcNAc(b1-3)Gal(b1-4)GlcNAc
# Procedure, shortened: as §1
# [24] = biological target: GlcNAc(b1-3)Gal(b1-4)GlcNAc(b1-3)Gal(b1-4)GlcNAc(b1-3)Gal(b1-4)GlcNAc(b1-2)Man(a1-3)[GlcNAc(b1-3)Gal(b1-4)GlcNAc(b1-3)Gal(b1-4)GlcNAc(b1-3)Gal(b1-4)GlcNAc(b1-2)Man(a1-6)]Man(b1-4)GlcNAc(b1-4)[Fuc(a1-6)]GlcNAc
# Procedure, shortened: as §1
# [25] = biological target: GlcNAc(b1-3)Gal(b1-4)GlcNAc(b1-3)GalNAc
# Procedure, shortened: as §1
# Kdn(a2-6)Gal(b1-4)GlcNAc = biological target: Kdn(a2-6)Gal(b1-4)GlcNAc
# Procedure, shortened: as §1
# [26] = biological target: Man(a1-2)Man(a1-3)[Man(a1-2)Man(a1-6)]Man
# Procedure, shortened: as §1
# [27] = biological target: Man(a1-3)[Man(a1-6)]Man(a1-6)[Man(a1-3)]Man(b1-4)GlcNAc(b1-4)GlcNAc
# Procedure, shortened: as §1
# MurNAc(b1-4)GlcNAc = biological target: MurNAc(b1-4)GlcNAc
# Procedure, shortened: as §1
# [28] = biological target: Neu5Ac(a2-3)Gal(b1-3)GalNAc
# Procedure, shortened: as §1
# [29] = biological target: Neu5Ac(a2-3)Gal(b1-3)]Neu5Ac(a2-3)Gal(b1-4)]GlcNAc
# Procedure, shortened: as §1
# [30] = biological target: Neu5Ac(a2-3)Gal(b1-4)GlcNAc(b1-2)[Neu5Ac(a2-3)Gal(b1-4)GlcNAc(b1-4)]Man(a1-3)[GlcNAc(b1-4)][Neu5Ac(a2-3)Gal(b1-4)GlcNAc(b1-4)Man(a1-6)]Man(b1-4)GlcNAc(b1-4)GlcNAc
# Procedure, shortened: as §1
# [31] = biological target: Neu5Ac(a2-3)Gal(b1-4)GlcNAc(b1-3)Gal(b1-4)GlcNAc(b1-3)GalNAc
# Procedure, shortened: as §1
# [32] = biological target: Neu5Ac(a2-3)[GalNAc(b1-4)]Gal(b1-4)Glc
# Procedure, shortened: as §1
# [33] = biological target: Neu5Ac(a2-6)Gal(b1-4)GlcNAc(b1-2)Man(a1-3)[Neu5Ac(a2-6)Gal(b1-4)GlcNAc(b1-2)Man(a1-6)]Man(b1-4)GlcNAc(b1-4)GlcNAc
# Procedure, shortened: as §1
# [34] = biological target: Neu5Ac(a2-8)Neu5Gc(a2-3)Gal(b1-4)GlcNAc
# Procedure, shortened: as §1
# Neu5Gc(a2-3)Gal(b1-4)Glc = biological target: Neu5Gc(a2-3)Gal(b1-4)Glc
# Procedure, shortened: as §1
# [35] = biological target: Neu5Gc(a2-6)Gal(b1-4)GlcNAc
# Procedure, shortened: as §1
binder,measurement,setting,value
PX15618A-bth-503-24-503 (Bacteroides thetaiotaomicron) (protein) NKSEDKLSGDDFWAQGNETNAEAFLLSIYNSFRNATMSQRPFLTYSGDMRCAPITAYSTGDKYVAYLANNDMGELRNTYPDDARGGLIMQWDVFYTAIQDANILLAEIDKVPGMDELKRSRFKAEAIFMRSLSYFFIVRAFGDVPYYTNAYNEAPLPRTNMVIVLQNCLADLQPLLDDDPGAEVLPWSYSSYSSKGIRASRGSVIALMMHINLWLVQFDAQNKEQYYRNVVSLGEELERNNGAYSLLDINRSSVIFAGGSDEGLFEIAQNINFNEIFMMNAKFSDNVSYSCLNKSMPLFCYSGDYLMTLFPMYEDDARKELWFDEKIYSTSVSSSAPKEIKKFWNIDTYGNGTITSNSGNQIVFRYAGALLLYAEALAALGTNDTKACELLNRVRNRAHASEINTSGSELMDAIFWERCRELIGEGHYYYDLVRTGKVYNRNYCMNPMTRTNFNVGAWTWPIHRNALKNNTQIGLNLFWE,glycan array binding signal (z-score),[1],-0.103
same,glycan array binding signal (z-score),[2],2.2
same,glycan array binding signal (z-score),[3],0.352
same,glycan array binding signal (z-score),Fuc(a1-2)Gal6S(b1-4)Glc,2.77
same,glycan array binding signal (z-score),[4],-0.62
same,glycan array binding signal (z-score),[5],-0.665
same,glycan array binding signal (z-score),[6],-0.32
same,glycan array binding signal (z-score),[7],-0.28
same,glycan array binding signal (z-score),[8],6.49
same,glycan array binding signal (z-score),[9],3.72
same,glycan array binding signal (z-score),[10],2.47
same,glycan array binding signal (z-score),[11],2.58
same,glycan array binding signal (z-score),[12],-0.361
same,glycan array binding signal (z-score),Gal(b1-4)GlcNAc(b1-2)Man,-0.307
same,glycan array binding signal (z-score),[13],0.092
same,glycan array binding signal (z-score),[14],12.1
same,glycan array binding signal (z-score),[15],2.83
same,glycan array binding signal (z-score),[16],2.95
same,glycan array binding signal (z-score),[17],-0.08
same,glycan array binding signal (z-score),Gal3S6S(b1-4)GlcNAc,3.43
same,glycan array binding signal (z-score),[18],-0.361
same,glycan array binding signal (z-score),[19],-0.619
same,glycan array binding signal (z-score),[20],-0.188
same,glycan array binding signal (z-score),[21],-0.381
same,glycan array binding signal (z-score),[22],-0.803
same,glycan array binding signal (z-score),GlcNAc(b1-3)Gal(b1-4)Glc,-0.199
same,glycan array binding signal (z-score),[23],-0.161
same,glycan array binding signal (z-score),[24],0.037
same,glycan array binding signal (z-score),[25],0.059
same,glycan array binding signal (z-score),Kdn(a2-6)Gal(b1-4)GlcNAc,0.229
same,glycan array binding signal (z-score),[26],-0.505
same,glycan array binding signal (z-score),[27],0.524
same,glycan array binding signal (z-score),MurNAc(b1-4)GlcNAc,0.506
same,glycan array binding signal (z-score),[28],-0.436
same,glycan array binding signal (z-score),[29],0.09
same,glycan array binding signal (z-score),[30],-0.189
same,glycan array binding signal (z-score),[31],-0.707
same,glycan array binding signal (z-score),[32],-0.82
same,glycan array binding signal (z-score),[33],-0.217
same,glycan array binding signal (z-score),[34],13.7
same,glycan array binding signal (z-score),Neu5Gc(a2-3)Gal(b1-4)Glc,-0.471
same,glycan array binding signal (z-score),[35],-0.58

# Source: the supplement of paper PMC8728848
